# From PubChem
# Hits are enriched below; roughly 2.7% of the tested compounds scored in any of these assays.
# SKN-1 block: suppressors of acrylamide-induced Pgst-4::GFP reporter in worms, primary screen, SKN-1 inhibitor project, whole organism, uHTS, GFP/RFP fluorescence ratio, strain VP596. C. elegans VP596 Pgst-4::GFP/RFP ratio, 24 h. inhibition, % at 21.8 µM. 360,000 tested, 0.49% active;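 active = interference check ratio from 0.5 to 1.5 plus GFP to RFP signal ratio inhibition reaching or exceeding a fixed threshold, cut at about 30% in these data, passing the limit was not always enough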
# MPTP block: mitochondrial permeability transition pore inhibitors, primary screen, biochemical, isolated mouse mitochondria, absorbance; Ca2+ swelling absorbance, 30 min; inhibition, % at 10 µM; 360,000 tested, 1.4% active;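 active = inhibition of 50% or more, scaled per plate between neutral and stimulator controls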;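 also: 0% = DMSO wells given calcium and 100% = 1 mM EGTA wells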
# NRP1-CendR mod: modulators of CendR peptide binding to NRP-1, primary screen, biochemical, fluorescence polarization, uHTS; FAM-RPARPAR peptide binding to NRP-1; inhibition, % at 25 µM; 360,000 tested, 0.85% active;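 active = inhibition or corrected inhibition above about 18%, plus a signal ratio from 0.5 to 1.5, limit read from the data, passing the limit was not always enough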
# ATG4B inhibitor: ATG4B protease inhibitors, primary screen, biochemical, fluorescence, uHTS | Cysteine protease ATG4B (Homo sapiens), Q9Y4P1 | ATG4B cleavage of LC3-PLA2, NBD-HPC fluorescence, 1 h | inhibition, % at 8.33 µM | 340,000 tested, 0.51% active | AID 504462, 2011; in the data active = inhibition above about 40%
# Target sequence (Q9Y4P1 whole entry, looked up): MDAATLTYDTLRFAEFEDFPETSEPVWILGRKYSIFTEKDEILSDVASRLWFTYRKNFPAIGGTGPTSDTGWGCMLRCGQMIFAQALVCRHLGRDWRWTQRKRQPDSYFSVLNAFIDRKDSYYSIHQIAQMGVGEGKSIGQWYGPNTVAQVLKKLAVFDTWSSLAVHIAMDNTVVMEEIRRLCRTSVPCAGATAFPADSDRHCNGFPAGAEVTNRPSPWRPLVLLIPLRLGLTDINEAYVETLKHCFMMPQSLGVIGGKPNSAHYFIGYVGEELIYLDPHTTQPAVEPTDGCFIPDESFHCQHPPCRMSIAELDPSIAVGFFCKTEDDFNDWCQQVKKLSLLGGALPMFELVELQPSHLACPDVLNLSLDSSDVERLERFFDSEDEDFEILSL
# F508del corr: F508del CFTR correction, initial screen, CFBE line, single point; CFBE cells, YFP halide quenching; stimulated with forskolin plus potentiator P3; % fluorescence drop versus neutral controls; activity (quench increase), % at 7.58 µM; 350,000 tested, 0.36% active;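 active = mean added fluorescence quench of at least 8% versus neutral control, with both replicates also reaching 8%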;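 also: cells transiently co-express mutant CFTR-F508del with the halide-sensitive YFP; corrector assay measuring rescue of mutant channel to the surface after 24 h compound exposure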
# The depositor's hits bear a star; i = inactive; . = no result given.
SMILES,SKN-1 block,MPTP block,NRP1-CendR mod,ATG4B inhibitor,F508del corr
CC(C)=CCNc1ncnc2c1c(C#N)cn2C1OC(CO)C(O)C1O (stereo not drawn),14,1,26*,-4,-5
COc1ccc(S(=O)(=O)N(C)C[C@@H]2Oc3cc(-c4ccccc4OC)ccc3S(=O)(=O)N([C@@H](C)CO)C[C@H]2C)cc1,.,.,.,.,4
COc1cccc(C(=O)Nc2sc3c(c2C#N)CCN(C(C)=O)C3)c1,13,17,-34,-5,14*
CCc1cc(C(=O)OC)c(NC(=O)c2ccoc2C)s1,6,0,39*,-3,-1
O=C(OCc1nnc(-c2ccc(Cl)cc2)o1)c1ccc(O)cc1,9,0,29*,-10,-1
Cc1cccc(-c2ccc([C@H]3[C@H](CO)N4CCCCN(Cc5cncnc5)C[C@@H]34)cc2)c1,.,.,.,.,2
COc1ccc(-c2[nH]c(-c3ccc(C(=O)O)cc3)nc2-c2ccccc2)cc1,3,4,-2,3,.
CCc1ccccc1NC(=O)c1cc(S(=O)(=O)N2CCc3ccccc32)cn1C,7,1,1,-25,-2
O=C(NC(=O)N1CCCCC1)c1ccccc1,-11,-3,26*,3,0
CS(=O)(=O)Nc1ccc2c(c1)[C@H]1C[C@H](CC(=O)NCc3ccncc3)O[C@H](CO)[C@H]1O2,.,.,.,.,-4
O=C(NC(=S)NNC(=O)c1ccc(Cl)cc1Cl)c1cccnc1,-12,-2,-14,-1,.
O=C(C1CCN(S(=O)(=O)c2ccc(Cl)s2)CC1)N1CCN(c2ccccc2)CC1,3,-2,28*,-8,-3
O=c1c2ccccc2oc2cc(-c3ccc4[nH]ccc4c3)ccc12,27,0,-4,3,10*
COc1ccc(NC(=O)N(C)C[C@@H]2Oc3ccc(NS(=O)(=O)c4cn(C)cn4)cc3CC(=O)N([C@H](C)CO)C[C@H]2C)cc1,.,.,.,.,0
Cc1noc(C)c1S(=O)(=O)N(C)C[C@@H]1Oc2ccc(NC(=O)CCC(F)(F)F)cc2CC(=O)N([C@H](C)CO)C[C@H]1C,.,.,.,.,-2
Cc1ccccc1N1CCN(C2CCCN(C(=O)CCN3CCCCO3)C2)CC1 (stereo not drawn),-8,1,26*,3,-2
CC1CCN(C(=O)c2[nH]cnc2C(=O)N[C@H](C)c2ccccc2)CC1,2,-2,-2,-6,1
Fc1ccc(/C=N/NC(=S)Nc2ccc(Cl)cc2Cl)cc1,9,7,3,9,10*
Cc1ccccc1-c1cnc(C(O)c2ccc(F)c(F)c2)[nH]1 (stereo not drawn),-2,0,23*,.,-1
CC(C)NC(=O)N(C)C[C@@H]1Oc2ccc(NC(=O)Nc3ccccc3)cc2C(=O)N([C@H](C)CO)C[C@@H]1C,.,.,.,.,-1
CC(O)(C#CCN1CCCCC1)c1ccccc1 (stereo not drawn),0,-1,3,5,.
COc1ccc(CCNc2c3ccccc3nc3ccccc23)cc1OC,4,2,-6,-6,10*
COc1ccccc1C=NNc1ccc([N+](=O)[O-])cn1,1,0,24*,-7,1
CCCC#Cc1ccc2c(c1)O[C@H](CN(C)CCC)[C@H](C)CN([C@H](C)CO)S2(=O)=O,.,.,.,.,0
Cc1cc2cc(CNC(=O)Nc3ccc(Cl)c(Cl)c3)ccc2n1C,66,2,19*,-8,4
SMILES,SKN-1 block,MPTP block,NRP1-CendR mod,ATG4B inhibitor,F508del corr
COCCNC(=O)C[C@@H]1CC[C@H]2[C@@H](COc3ccc(NC(=O)c4cc(C)on4)cc3C(=O)N2C)O1,.,.,.,.,-1
CCOc1cc(C(=O)N2CCC(CC3CC(c4ccccc4)=NO3)(C(=O)NCc3ccc(OC)cc3)CC2)cc(OCC)c1OCC (stereo not drawn),13,-1,45*,-14,-3
O=C(NN=Cc1ccccc1O)c1cccc([N+](=O)[O-])c1,-9,0,6,-2,11*
CC1CCN(C(=O)CSc2nncn2-c2ccccn2)CC1,30,1,2,3,.
COc1n[nH]c2nncnc12,2,-1,28*,-6,.
Cc1noc(C)c1NC(=O)Nc1cccc2c1O[C@@H](CN(C)S(=O)(=O)c1cccs1)[C@@H](C)CN([C@H](C)CO)C2=O,.,.,.,.,-3
CC1(c2nnc(-c3ccc(F)cc3)o2)CC(c2c(Cl)cccc2Cl)=NO1 (stereo not drawn),7,-1,29*,25,0
C(#Cc1ccccc1)Cn1nnc2ccccc21,20,1,5,1,.
O=C(C[n+]1ccccc1)N/N=C/c1cccc(Cl)c1Cl,14,-1,12,-1,1
COc1ccccc1OCC(=O)N1CCN(C(=O)COc2ccccc2OC)CC1,12,0,14,-10,1
COc1ccc(NC(=O)Nc2ccc3c(c2)C(=O)N([C@@H](C)CO)C[C@@H](C)[C@H](CN(C)S(=O)(=O)c2cccs2)OCCCC[C@H](C)O3)cc1,.,.,.,.,0
Cc1cccc(N2CCN(C(=O)c3ccnn3C)CC2)c1C,4,-1,25*,6,-1
CC(C)Oc1ccc(C(CCNCc2ccc(O)cc2)c2ccccc2)cc1 (stereo not drawn),7,49,25*,-13,2
C[C@@H]1CN([C@@H](C)CO)C(=O)c2cc(NS(C)(=O)=O)ccc2O[C@@H]1CN(C)CC1CCCCC1,.,.,.,.,0
COc1ccc(S(=O)(=O)N2CCOC2CNC(=O)C(=O)NCc2ccc3c(c2)OCO3)cc1 (stereo not drawn),6,0,23*,4,-2
CC(C)Oc1ccc(CNC(=S)Nc2ccccc2)cc1Cl,3,26,8,2,3
C=C1c2ccccc2S(=O)(=O)N(Cc2ccccc2)C1COCc1ccccc1 (stereo not drawn),5,0,28*,-13,0
COc1ccc(CN(C)C[C@H]2OCCCC[C@@H](C)Oc3ccc(NC(=O)CCCN(C)C)cc3C(=O)N([C@@H](C)CO)C[C@H]2C)cc1,.,.,.,.,2
Cc1cc2sc3ccccc3c(=O)c2c(C)c1O,1,3,-16,8,2
Cc1ccccc1C(=O)Nc1ccc2c(C#N)c3nc4ccccc4nc3n2c1,36*,11,-40,-1,.
c1ccc(SCc2cn(C[C@H]3CC[C@@H]([C@@H]4CC[C@H](Cn5cc(CSc6ccccc6)nn5)O4)O3)nn2)cc1,7,0,24*,8,1
C[C@@H]1CN([C@@H](C)CO)S(=O)(=O)c2ccc(C3=CCCCC3)cc2O[C@@H]1CN(C)C(=O)C1CC1,.,.,.,.,-4
C#CCCc1cscc1/C=[N+](\[O-])c1ccc(C(=O)OCC)cc1,9,-2,6,3,-1
CCC1(CC)C(=O)NC(=S)N=C1N,19,-1,19,0,-1
C#Cc1ccc(C(=O)Nc2ccc(N3CCC(C)CC3)c(C(N)=O)c2)cc1,-16,0,-8,-7,16*
